Measurements: PubChem BioAssay (NCATS)
Calls of active or inactive are those of the source. Entries that show only a call come without a potency. Calls follow the shape of the dose curve; as a rule, active = well fitted inhibition curve with a large enough effect; inconclusive = small, poorly fitted or top-dose-only effect; inactive = flat fitted curve, though single readings scatter. Residues, ends and D or L forms follow the SMILES beside them. *: point of attachment. Cbz = O=C(OCc1ccccc1)*

Molecular target: Phosphoglycerate kinase, glycosomal (Trypanosoma brucei brucei) (UniProt P07378)
Test: qHTS Validation Assay to Find Inhibitors of Phosphoglycerate Kinase (AID 504547)
Conditions: enzymatic PGK inhibition, coupled luminescence read-out; series mostly up to 57.5 µM
Description: NIH Molecular Libraries Probe Production Network [MLPCN]
NIH Chemical Genomics Center [NCGC]
PI Name: Malcolm Walkinshaw, University of Edinburgh
Several species of the Trypanosomatidae family of parasitic protozoans cause a spectrum of diseases
throughout the tropical and subtropical world. Sleeping sickness, caused by two subspecies of Trypanosoma brucei, is endemic to areas of sub-Saharan Africa, while Chagas disease, a manifestation of Trypanosoma cruzi infection, is prevalent throughout Central and South America. In addition, many species of Leishmania are responsible for a range of cutaneous and visceral diseases, causing ulcers, destructive lesions and kalaazar, a lethal infection of the viscera. Collectively, these organisms infect 30 million people worldwide (~500 million live in endemic areas), and account for ~130,000 deaths annually. Given their debilitating and prevalent nature, trypanosomatid parasites impose a heavy medical, economic and social burden on entire populations, primarily in the developing world. The problem is further exacerbated by the fact that existing treatments have progressed little in the past 50 years, and current drugs show high toxicity and poor efficacy.
Blood-stream stages of T. brucei are entirely dependent on glycolysis as a source of ATP, and the tricarboxylic acid cycle and oxidative phosphorylation are both repressed. Glycolysis in axenically cultured T. cruzi, representing the intracellular pathogenic stage, is also essential for these parasites. […] Previous studies have shown that the glycolytic enzyme, phosphoglycerate kinase (PGK), is a viable target for drugs to kill these parasites.
NCGC Assay Protocol Summary:
Briefly, 3ul of substrate/PGK buffer (columns 1,2,5-48) are dispensed into Greiner white solid bottom 1536-well assay plates; columns 3-4 receive only TEA buffer as 0x PGK controls. Compounds are then transferred via Kalypsys pin tool equipped with 1536-pin array (10nl slotted pins, V&P Scientific, San Diego, CA). Following addition of compound, 1ul of GAPDH (100nM final concentration, all columns) is added to initiate the reaction (this upstream coupling enzyme is necessary for in-well production of PGK substrate, 1,3-bisphosphoglycerate (1,3-BPG), which is unstable and not commercially available). The plates are then incubated at room temperature for 60 minutes. Kinase-Glo Plus reagent is added (2ul) and plates incubated for 10 minutes, before being transferred to a ViewLux high-throughput CCD imager (PerkinElmer) wherein single end-point measurements of luminescence are acquired using a clear filter. All reagents are diluted in an assay buffer consisting of 100mM TEA (pH 7.6), 5mM MgCl2 and 0.01% Tween-20.

Sequence of Phosphoglycerate kinase, glycosomal (Trypanosoma brucei brucei) (P07378 whole entry, looked up): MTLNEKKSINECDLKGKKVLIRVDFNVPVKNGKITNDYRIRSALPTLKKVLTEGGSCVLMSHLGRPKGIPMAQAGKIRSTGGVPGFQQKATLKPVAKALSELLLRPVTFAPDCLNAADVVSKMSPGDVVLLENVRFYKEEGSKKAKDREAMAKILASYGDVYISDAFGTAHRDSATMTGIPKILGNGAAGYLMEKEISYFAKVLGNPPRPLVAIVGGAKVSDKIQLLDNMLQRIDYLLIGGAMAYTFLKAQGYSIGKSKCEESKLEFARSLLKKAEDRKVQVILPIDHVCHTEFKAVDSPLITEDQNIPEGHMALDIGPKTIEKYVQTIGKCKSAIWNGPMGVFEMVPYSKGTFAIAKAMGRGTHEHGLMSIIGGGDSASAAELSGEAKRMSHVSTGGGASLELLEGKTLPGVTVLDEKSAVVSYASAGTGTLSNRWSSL

SMILES	Potency
NC(Cc1cccc(-c2ccccc2CP(=O)(O)O)c1)C(=O)O (stereo not given)	inactive
COc1ccccc1N1CCN(CCCNc2c(C)c(=O)n(C)c(=O)n2C)CC1	inactive
Cc1ccccc1/C=C/C1=NCCN1	inactive
CC(C)[C@H](NC(=O)OCc1ccccc1)C(=O)N[C@H](C=O)Cc1ccccc1 (Cbz-Val-Phe-aldehyde)	inactive
O=C(O)/C=C/c1cnc[nH]1	inactive
CCCc1c(OCCCOc2ccc(OCC(=O)O)cc2)ccc(C(C)=O)c1O	inactive
CCCCCCCC/C=C\CCCCCCCC(=O)NCCc1ccc(O)c(O)c1	inactive
CC#CCOC(=O)c1c(C)nc2sc3c(c2c1N)CCC(O)C3 (stereo not given)	inactive
CCCCCC[C@@H]([C@@H](C)O)n1cnc2c(N)ncnc21	inactive
Cc1cccc(C2CN(C)CCc3c2cc(O)c(O)c3Cl)c1 (stereo not given)	inactive
CCN(CC)CCOC(=O)c1cc(Cl)c(N)cc1OC	inactive
CC(=O)SC1CC2=CC(=O)CC[C@]2(C)C2CC[C@@]3(C)C(CC[C@@]34CCC(=O)O4)C12 (stereo not given in full)	inactive
O=c1ccc2c(OCCCCc3ccccc3)c3ccoc3cc2o1	inactive
COc1cc2c(CCNC(C)=O)c[nH]c2cc1O	inactive
Cc1ccc([N+](=O)[O-])cc1S(=O)(=O)N(C)C	inactive
CN1CCCC1CCOC(C)(c1ccccc1)c1ccc(Cl)cc1 (stereo not given)	inactive
NC1(C(=O)O)CCc2cc(C(=O)O)ccc21 (stereo not given)	inactive
CC(N)=NCCCC[C@@H](N)C(=O)O	inactive
COc1ccc(CCN(C)CCc2ccc(OC)c(OC)c2)cc1OC	inactive
C=C1C[C@@]23CC[C@H]4[C@@](C)(CCC[C@@]4(C)C(=O)O)[C@@H]2CC[C@]1(O)C3	inactive

SMILES	Potency
CC(/C=C/c1cccc(Oc2ccc(F)cc2)c1)N(O)C(N)=O (stereo not given)	inactive
CCC1(O)CC2CN(CCc3c([nH]c4ccccc34)[C@@](C(=O)OC)(c3cc4c(cc3OC)N(C)C3[C@]45CCN4CC=C[C@@](CC)([C@@H](OC(C)=O)[C@]3(O)C(=O)OC)[C@H]45)C2)C1 (stereo not given in full)	inactive
CN(CC[C@@H](Oc1ccc(C(F)(F)F)cc1)c1ccccc1)CC(=O)O	inactive
CC(=O)O[C@H]1CC2(C)[C@@H](C[C@@H](O)[C@H]3[C@@]4(C)CC[C@@H](O)[C@@H](C)[C@@H]4CC[C@@]32C)C1=C(CCC=C(C)C)C(=O)O (stereo not given in full)	inactive
O=C(c1ccc2c(c1)OCCO2)N1CCCCC1	inactive
N#Cc1cc2nc(O)c(O)nc2cc1[N+](=O)[O-]	inactive
O=C(O)c1ccccc1Nc1ccccc1	inactive
CC(=O)N[C@@H](Cc1c[nH]c2ccccc12)C(=O)OCc1cc(C(F)(F)F)cc(C(F)(F)F)c1	inactive
c1ccc(C(NCc2cccnc2)(c2ccccc2)c2ccccc2)cc1	inactive
CCCCCCCCCCC/C=C\C(C)(C)/C=C\CCCC(=O)O	inactive
CNc1ncnc2c1ncn2[C@H]1C[C@H](OP(=O)(O)O)[C@@H](COP(=O)(O)O)O1	inactive
NCC(O)(CS(=O)(=O)O)c1ccc(Cl)cc1 (stereo not given)	inactive
Nc1nc2ccc(Cl)cc2c2nc(-c3ccco3)nn12	inactive
[Li+]	inactive
N[C@@H](CS(=O)O)C(=O)O	inactive
COc1ccccc1N1CCN(CCCCN2C(=O)c3ccccc3C2=O)CC1	inactive
CCCCCCCCCCCCCCSCC(=O)O	inactive
O=C(O)c1cc2cc(F)ccc2[nH]1	inactive
Cc1cccc(C(=O)NCN2CCN(c3ccccc3C#N)CC2)c1	inactive
N=C(N)SCCc1cnc[nH]1	inactive
